In PubChem BioAssay AID1159580 (chemical genetic matrix, 2015):
The campaign covered roughly 5,500 compounds. About 2,000 (36%) were called active. Another 18% or so got no clear call; they are omitted. Cut-off read from the data, not from the text of the source: active = normalized growth mostly below about 0.91 (no sharp cut-off); inconclusive = no clear call, values can overlap the other calls; inactive = mostly above about 0.92. The list shows a part of the results.

Test: chemical genetic growth profiling, strain panel (AID 1159580);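 note: tested at 20 µM; growth read once vehicle control cultures reached saturation at 30 °C; 1 = growth at the plate median or of vehicle wells; lower values mean less growth of the strain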
Conditions: growth OD

Measured: normalized growth

CC(C)CC(N(C)C)C1(c2ccc(Cl)cc2)CCC1 (configuration not stated)
inactive: S. cerevisiae deletion strains, locus YJR075W, strain HOC1, hits give low values 0.995 | S. cerevisiae deletion strains, locus YKL009W, strain mrt4, hits give low values 1.03 | S. cerevisiae deletion strains, locus YKL068W, hits give low values 1.01 | S. cerevisiae deletion strains, locus YKL085W, strain MDH1 (second series), hits give low values 1.01 | S. cerevisiae deletion strains, locus YKL085W, strain MDH1, hits give low values 1.01 | S. cerevisiae deletion strains, locus YKL160W, strain elf1, hits give low values 1.02 | S. cerevisiae deletion strains, locus YKL190W, strain CNB1, hits give low values 0.997 | S. cerevisiae deletion strains, locus YKR001C, strain vps1, hits give low values 1.02 | S. cerevisiae deletion strains, locus YKR026C, strain gcn3, hits give low values 1.01 | S. cerevisiae deletion strains, locus YKR091W, strain srl3, hits give low values 1.01 | S. cerevisiae deletion strains, locus YLL001W, strain dnm1, hits give low values 1.01 | S. cerevisiae deletion strains, locus YLL026W, hits give low values 1.01 | S. cerevisiae deletion strains, locus YLL041C, strain sdh2, hits give low values 1 | S. cerevisiae deletion strains, locus YLR027C, strain aat2, hits give low values 1.02 | S. cerevisiae deletion strains, locus YLR039C, strain RIC1, hits give low values 1.13 | S. cerevisiae deletion strains, locus YLR058C, strain SHM2, hits give low values 1.01 | S. cerevisiae deletion strains, locus YLR102C, strain apc9, hits give low values 1.01 | S. cerevisiae deletion strains, locus YLR113W, strain HOG1, hits give low values 0.995 | S. cerevisiae deletion strains, locus YLR221C, strain rsa3, hits give low values 0.994 | S. cerevisiae deletion strains, locus YLR258W, strain gsy2, hits give low values 1 | S. cerevisiae deletion strains, locus YLR262C, strain YPT6 (second series), hits give low values 1.05 | S. cerevisiae deletion strains, locus YLR262C, strain YPT6, hits give low values 1.11 | S. cerevisiae deletion strains, locus YLR268W, strain sec22, hits give low values 1.02 | S. cerevisiae deletion strains, locus YLR320W, strain mms22, hits give low values 0.989 | S. cerevisiae deletion strains, locus YLR330W, strain CHS5, hits give low values 1 | S. cerevisiae deletion strains, locus YLR342W, strain FKS1 (second series), hits give low values 1.01 | S. cerevisiae deletion strains, locus YLR342W, strain FKS1, hits give low values 1.01 | S. cerevisiae deletion strains, locus YLR357W, strain rsc2, hits give low values 1.01 | S. cerevisiae deletion strains, locus YLR370C, strain arc18, hits give low values 1.01 | S. cerevisiae deletion strains, locus YLR371W, strain rom2, hits give low values 1.01 | S. cerevisiae deletion strains, locus YLR384C, strain iki3, hits give low values 1.02 | S. cerevisiae deletion strains, locus YLR418C, strain cdc73, hits give low values 1.05 | S. cerevisiae deletion strains, locus YML016C, strain PPZ1, hits give low values 1.02 | S. cerevisiae deletion strains, locus YML032C, strain rad52, hits give low values 1.02 | S. cerevisiae deletion strains, locus YML120C, strain ndi1, hits give low values 1.01 | S. cerevisiae deletion strains, locus YML124C, strain tub3, hits give low values 1.01 | S. cerevisiae deletion strains, locus YMR058W, strain fet3, hits give low values 1.01 | S. cerevisiae deletion strains, locus YMR078C, strain ctf18, hits give low values 1.02 | S. cerevisiae deletion strains, locus YMR125W, strain sto1, hits give low values 0.979 | S. cerevisiae deletion strains, locus YMR129W, hits give low values 1.01 | S. cerevisiae deletion strains, locus YMR205C, strain PFK2, hits give low values 1.01 | S. cerevisiae deletion strains, locus YMR223W, strain ubp8, hits give low values 1.01 | S. cerevisiae deletion strains, locus YMR231W, strain pep5, hits give low values 0.989 | S. cerevisiae deletion strains, locus YMR263W, strain SAP30, hits give low values 0.999 | S. cerevisiae deletion strains, locus YMR307W, strain GAS1, hits give low values 1.01 | S. cerevisiae deletion strains, locus YNL067W, strain RPL9B, hits give low values 0.992 | S. cerevisiae deletion strains, locus YNL071W, strain lat1, hits give low values 1.01 | S. cerevisiae deletion strains, locus YNL128W, strain TEP1, hits give low values 0.987 | S. cerevisiae deletion strains, locus YNL153C, strain GIM3, hits give low values 1.01 | S. cerevisiae deletion strains, locus YNL183C, strain NPR1, hits give low values 0.972 | S. cerevisiae deletion strains, locus YNL209W, strain ssb2, hits give low values 0.996 | S. cerevisiae deletion strains, locus YNL233W, strain BNI4, hits give low values 1.01 | S. cerevisiae deletion strains, locus YNL248C, strain rpa49, hits give low values 0.997 | S. cerevisiae deletion strains, locus YNL250W, strain rad50, hits give low values 1 | S. cerevisiae deletion strains, locus YNL271C, strain bni1, hits give low values 1.02 | S. cerevisiae deletion strains, locus YNL298W, strain CLA4, hits give low values 1.02 | S. cerevisiae deletion strains, locus YNL307C, strain MCK1, hits give low values 1.03 | S. cerevisiae deletion strains, locus YNL322C, strain KRE1 (second series), hits give low values 1 | S. cerevisiae deletion strains, locus YNL322C, strain KRE1, hits give low values 1 | S. cerevisiae deletion strains, locus YNR049C, strain mso1, hits give low values 0.996 | S. cerevisiae deletion strains, locus YNR052C, strain pop2, hits give low values 1.01 | S. cerevisiae deletion strains, locus YOL006C, strain TOP1, hits give low values 1.03 | S. cerevisiae deletion strains, locus YOL012C, strain htz1 0.875 | S. cerevisiae deletion strains, locus YOL147C, strain pex11, hits give low values 1 | S. cerevisiae deletion strains, locus YOR001W, strain rrp6, hits give low values 1.02 | S. cerevisiae deletion strains, locus YOR061W, strain CKA2, hits give low values 1.01 | S. cerevisiae deletion strains, locus YOR069W, strain VPS5, hits give low values 0.992 | S. cerevisiae deletion strains, locus YOR070C, strain gyp1, hits give low values 0.997 | S. cerevisiae deletion strains, locus YOR080W, strain dia2, hits give low values 1.01 | S. cerevisiae deletion strains, locus YOR083W, strain WHI5, hits give low values 1 | S. cerevisiae deletion strains, locus YOR106W, strain vam3, hits give low values 1.03 | S. cerevisiae deletion strains, locus YOR136W, strain idh2, hits give low values 1.02 | S. cerevisiae deletion strains, locus YOR144C, strain elg1, hits give low values 1.02 | S. cerevisiae deletion strains, locus YOR184W, strain ser1, hits give low values 1.03 | S. cerevisiae deletion strains, locus YOR231W, strain MKK1, hits give low values 1.03 | S. cerevisiae deletion strains, locus YOR265W, strain rbl2, hits give low values 1.02 | S. cerevisiae deletion strains, locus YOR270C, strain vph1, hits give low values 0.991 | S. cerevisiae deletion strains, locus YOR290C, strain snf2, hits give low values 0.99 | S. cerevisiae deletion strains, locus YOR316C, strain cot1, hits give low values 1.01 | S. cerevisiae deletion strains, locus YPL051W, strain arl3, hits give low values 0.997 | S. cerevisiae deletion strains, locus YPL055C, strain LGE1, hits give low values 0.999 | S. cerevisiae deletion strains, locus YPL078C, strain atp4, hits give low values 1.02 | S. cerevisiae deletion strains, locus YPL106C, strain sse1, hits give low values 0.988 | S. cerevisiae deletion strains, locus YPL240C, strain hsp82, hits give low values 1.02 | S. cerevisiae deletion strains, locus YPL241C, strain CIN2, hits give low values 0.995 | S. cerevisiae deletion strains, locus YPL256C, strain CLN2, hits give low values 1.01 | S. cerevisiae deletion strains, locus YPR119W, strain clb2, hits give low values 1.01 | S. cerevisiae deletion strains, locus YPR141C, strain kar3, hits give low values 1.01 | S. cerevisiae deletion strains, locus YPR163C, strain tif3, hits give low values 1.02 | S. cerevisiae deletion strains, locus YPR167C, strain met16, hits give low values 1.02 | S. cerevisiae deletion strains, strain wtn01, hits give low values 1.03 | S. cerevisiae strains, strain wild type, hits give low values 0.98
